Records with an inconclusive call do not appear. Where a call stands in place of a potency, no number is given. The source made the active and inactive calls. The call rests on the fitted dose curve.
Experiments:
[1] = Cytotoxicity counterscreen for inhibitors of SARS-CoV-2 cell entry (AID 1645845); further: nearly all actives have a fitted effect of over 50% in size
How it was run: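 Counterscreen run in the same HEK293-ACE2 line as the pseudotyped-particle entry assay, without particles. Viability after 48 h at 37 C was read as ATP luminescence, scaled between cell-containing and cell-free wells.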

[2] = Primary qHTS to identify inhibitors of SARS-CoV-2 cell entry (AID 1645846); conditions: activity change, negative = inhibition: at 57.1 µM (top of the series) unless noted; further: nearly all actives have a fitted effect of over 45% in size; further: potency means the concentration at half of the fitted maximal effect
How it was run: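 Data are normalized to wells receiving SARS-CoV-2-S pseudoparticles and those given bald particles. Entry signal was luciferase luminescence in stable hACE2 Expi293F cells, 48 hr post-infection, after 1 hr compound pretreatment.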

Row | SMILES | Potency [1] | activity change, negative = inhibition [2] [%] | Potency [2]
1 | NCCNC(=O)c1ccc(Cl)cn1 | inactive | -12.8 | 
2 | CCCC(=O)OC[C@@H](OC(=O)CCC)[C@@H](OC(=O)CCC)[C@H](Cn1c2nc(=O)[nH]c(=O)c-2nc2cc(C)c(C)cc21)OC(=O)CCC | inactive | -16.8 | 
3 | CC(C(O)c1ccc(O)cc1)N1CCC(Cc2ccccc2)CC1 (stereo not given) | inactive | -24.3 | 
4 | C[C@@H]1CCN(C(=O)[C@H](CCCN=C(N)N)NS(=O)(=O)c2cccc3c2NC[C@H](C)C3)[C@@H](C(=O)O)C1 | inactive | -11.8 | 
5 | COC(=O)C1=C(C)NC(C)=C(C(=O)OCCN2CCN(C(c3ccccc3)c3ccccc3)CC2)C1c1cccc([N+](=O)[O-])c1 (stereo not given) | inactive |  | 17.8 µM (active)
6 | CNC(=O)c1c(I)c(NC(=O)CCCCC(=O)Nc2c(I)c(C(=O)O)c(I)c(C(=O)NC)c2I)c(I)c(C(=O)O)c1I | inactive |  | inactive
7 | CCOCCn1c(N2CCCN(C)CC2)nc2ccccc21 | inactive | -36.1 | 
8 | O=C(c1ccc(F)cc1)C1CCN(CCn2c(=O)[nH]c3ccccc3c2=O)CC1 | inactive | -1.25 | 
9 | CCc1cccc2c3c([nH]c12)C(CC)(CC(=O)O)OCC3 (stereo not given) | inactive |  | inactive
10 | CCOc1ccc(NC(C)=O)cc1 | inactive |  | inactive

From PubChem BioAssay (NCATS)
